PubChem BioAssay AID493034 (The Scripps Research Institute Molecular Screening Center, 2011)
Among all 2,400 compounds or so, about 2,200 (92%) were called active. The set was probably picked from earlier hits. The list shows a part of the results. Unmarked numbers belong to inactive results.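 Rule for the calls: active = mean inhibition over triplicate runs exceeds the cutoff derived for the earlier primary screen (cut at about 25% in these data); inactive = the rest.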

Each compound was assayed against Platelet-activating factor acetylhydrolase IB subunit alpha2 (Homo sapiens) (UniProt P68402) (assay: PAFAH1B2 inhibitors, confirmation, biochemical, fluorescence polarization, FP-rhodamine probe, triplicate (AID 493034;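 note: 0% = enzyme with DMSO and 100% = wells lacking PAFAH1B2 protein; inhibitors lower polarization by leaving the probe unbound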)). Conditions: recombinant PAFAH1B2, FP-rhodamine probe fluorescence polarization; at 3.39 µM; stronger effect = higher value.
Platelet-activating factor acetylhydrolase IB subunit alpha2 (Homo sapiens), sequence (P68402 whole entry, looked up): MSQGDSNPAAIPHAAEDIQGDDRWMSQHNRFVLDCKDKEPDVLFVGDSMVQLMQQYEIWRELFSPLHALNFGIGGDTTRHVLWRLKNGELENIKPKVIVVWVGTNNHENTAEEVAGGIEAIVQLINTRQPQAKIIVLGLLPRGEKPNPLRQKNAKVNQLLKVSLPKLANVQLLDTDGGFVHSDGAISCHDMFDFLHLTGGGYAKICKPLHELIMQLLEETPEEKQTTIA

Row | SMILES | inhibition
1 | O=C(NNC(=O)C12CC3CC(CC(C3)C1)C2)c1cccc([N+](=O)[O-])c1 | 18.9%
2 | Cc1occc1C(=O)O/N=C(\N)c1ccc(Cl)cc1 | 27.4% (active)
3 | Clc1ccc(COc2cccc(CNCc3ccncc3)c2)cc1 | 19.2%
4 | O=C(Nc1nc2ccc(S(=O)(=O)N3CCCCC3)cc2s1)c1ccncc1 | 20.7%
5 | O=C(CCl)N(c1ccccc1)C1CCCCC1 | 29.2% (active)
6 | CC(C)(C)OC(=O)[C@H]1[C@H](c2ccc([N+](=O)[O-])cc2)C2(C(=O)c3ccccc3C2=O)C2c3ccccc3C=NN21 (stereo partly specified) | 73.7% (active)
7 | O=C(NNC(=O)C12CC3CC(CC(Cl)(C3)C1)C2)c1csc(N2CCOCC2)n1 | 23%
8 | O=C(O)c1[nH]c2ccc(Cl)cc2c1CCN1C(=O)c2ccccc2C1=O | 79.2% (active)
9 | Cc1ccc(S(=O)(=O)n2cc(CO)c3ccccc32)cc1 | 40% (active)
10 | CC(Nc1ccc(Cl)cc1)c1cc(Cl)ccc1O (stereo unspecified) | 42.3% (active)
11 | S=C(NCCc1ccc(Cl)cc1)NC1CC1 | 40.9% (active)
12 | Cc1ccc(S(=O)(=O)N2[C@@H](c3ccc(C(C)(C)C)cc3)C(C(=O)O)=CC[C@H]2c2cccc(Cl)c2)cc1 | 70.5% (active)
13 | CCOc1cc(/C=C(/C#N)c2ccc(Cl)cc2)cc(Cl)c1OCC(=O)O | 42.5% (active)
14 | O=C(O)C/C(=C\c1cc2c(cc1Br)OCO2)c1nc2ccccc2s1 | 22.2%
15 | O=C(/C=C/c1ccc(F)cc1)NC(=S)NNC(=O)[C@H]1C[C@@H]1c1ccccc1 | 47.2% (active)
16 | CC(NC(=O)COC(=O)C12CC3CC(CC(Br)(C3)C1)C2)c1ccccc1 (stereo unspecified) | 31% (active)
17 | O=C(NCCSc1ncc(-c2ccc(F)cc2)[nH]1)c1ccc2c(c1)OCO2 | 20.8%
18 | CC1CCC2C(C1)c1sc(=O)[nH]c1SC2(C)C (stereo unspecified) | 55.2% (active)
19 | Cn1nc(C(=O)NCCc2ccc(Cl)cc2)c2c1-c1ccccc1S(=O)(=O)C2 | 23.3%
20 | O=C(NNS(=O)(=O)c1ccc(Cl)cc1)c1cc(-c2ccccc2)nc2ccccc12 | 54.4% (active)
21 | Nc1nc(-c2ccc(Br)cc2)cs1 | 92.3% (active)
22 | C[C@H](CO)N1C[C@H](C)[C@@H](CN(C)C(=O)Nc2ccc(C(F)(F)F)cc2)Oc2c(NC(=O)Nc3ccc4c(c3)OCO4)cccc2C1=O | 44.2% (active)

Row | SMILES | inhibition
23 | O=C(COC(=O)C12CC3CC(CC(Br)(C3)C1)C2)Nc1c(F)cccc1F | 35.8% (active)
24 | Cc1ccc(CSc2nnc(NC(=O)C3COc4ccccc4O3)s2)cc1 (stereo unspecified) | 21.4%
25 | CN(C(=O)COC(=O)c1ccc(Cl)c(S(=O)(=O)NCc2ccccc2)c1)C1CCS(=O)(=O)C1 (stereo unspecified) | 19.1%
26 | O=C(O)c1ccc(CSCc2ccccc2Cl)o1 | 14.4%
27 | O=C(O)c1ccn2c(C(=O)c3ccc(Cl)cc3)c(-c3ccccc3)cc2c1 | 62.6% (active)
28 | CNC(=O)c1cc(C(=O)c2ccc(Cl)cc2)c(Br)[nH]1 | 14%
29 | O=c1[nH]c2ccc(S(=O)(=O)Nc3ccc(Cl)cc3)cc2o1 | 41.7% (active)
30 | Cc1ccc(S(=O)(=O)N2[C@@H](c3cccc(C)c3)C(C(=O)O)=C[C@H]2C(C)(C)C)cc1 | 18.7%
31 | N#CC(=C1C=CC(=NO)C(Cl)=C1)c1ccc(Cl)cc1 | 29.9% (active)
32 | C=CCn1c(-c2cccn(Cc3ccc(Cl)cc3)c2=O)n[nH]c1=S | 22.8%
33 | Cn1c(COc2ccc(Cl)cc2)nnc1SCc1ncc(-c2ccccc2)o1 | 22.4%
34 | O=C(O)CC/C(=C\c1ccc(N2CCOCC2)c([N+](=O)[O-])c1)c1nc2ccccc2s1 | 91.2% (active)
35 | CC(C)C1Nc2c(O)cc(Cl)c([N+](=O)[O-])c2C2C=CCC21 (stereo unspecified) | 39.4% (active)
36 | COc1cccc(/C=N/N2CCN(c3ccc(Cl)cc3)CC2)c1OC | 23.6%
37 | CC(C)(C)c1ccc(S(=O)(=O)/N=C2\C=C(NS(=O)(=O)c3ccccc3)C(=O)c3ccccc32)cc1 | 11.4%
38 | O=C1OC[C@@H]2CCCN2C(=O)[C@@H](CC(=O)N(CCO)Cc2ccccc2)C/C=C\C[C@H]1Cc1ccc(F)cc1 | 29.1% (active)
39 | Cc1csc(SCC(=O)NCCc2ccc(Cl)cc2)n1 | 22.8%
40 | COc1ccc(S(=O)(=O)N2CCN(C(=O)[C@@H]3CCC(=O)N3C3OC(=O)c4ccccc43)CC2)cc1 (stereo partly specified) | 22.4%
41 | CCN(CC)S(=O)(=O)c1ccc(C(=O)NNC(=O)C2CCN(S(=O)(=O)c3ccc(Cl)cc3)CC2)cc1 | 37.9% (active)
42 | N=c1c(S(=O)(=O)c2ccc(Br)cc2)cc2c(=O)n3ccccc3nc2n1CCN1CCOCC1 | 22.9%
43 | O=C1OC[C@H]2CCCN2C(=O)[C@@H](CC(=O)N(CCO)Cc2ccccc2)C/C=C\C[C@@H]1Cc1ccc(F)cc1 | 27.5% (active)
44 | NC1=NC(=O)/C(=C/c2cn(CCC(=O)O)nc2-c2ccc(F)cc2)S1 | 38.2% (active)

Row | SMILES | inhibition
45 | O=C(C[C@H]1C/C=C\C[C@@H](Cc2ccc(F)cc2)C(=O)OC[C@H]2CCCN2C1=O)N[C@@H](CO)Cc1ccccc1 | 35.2% (active)
46 | CC(=O)NC(Cc1c[nH]c2ccccc12)C(=O)OCC(=O)N1CCN(S(=O)(=O)c2ccc(Cl)cc2)CC1 (stereo unspecified) | 84.9% (active)
47 | O=C1NCCOC(=O)[C@H](Cc2ccc(F)cc2)C/C=C\C[C@H]1CC(=O)N(CCO)Cc1ccccc1 | 14.8%
48 | Cc1ccc(O)c(N=Cc2cc(Cc3ccccc3)cc([N+](=O)[O-])c2O)c1 | 20.2%
49 | O=C(COc1ccc2c(-c3ccccc3)cc(=O)oc2c1)N[C@@H](Cc1c[nH]c2ccc(O)cc12)C(=O)O | 55.4% (active)
50 | CN(C)c1ccsc1C(=O)NNS(=O)(=O)c1ccc(Cl)cc1 | 17.9%
51 | C/C(CC(C)(C)C1CCCCC1)=N\NC(N)=S | 30.1% (active)
52 | CCOc1ccc(OCCSc2nc3ccccc3c(=O)[nH]2)cc1 | 3.03%
53 | CC1CCN(S(=O)(=O)c2ccc(N/N=C(/C#N)C(N)=O)cc2)CC1 | 27.9% (active)
54 | Cc1cc(C(C)(C)C)cc(S(=O)(=O)Nc2cccc(C(=O)O)c2)c1C | 23.3%
55 | CN(Cc1ccccc1)C(=O)COC(=O)C12CC3CC(CC(Br)(C3)C1)C2 | 28.4% (active)
56 | Cc1cc(C)cc(NC(=O)Nc2ccc(-n3ccc(C(F)(F)F)n3)cc2)c1 | 0.5%
57 | CS(=O)(=O)C1=NSC2=NC(=O)/C(=C\c3cccn3-c3ccc(Cl)cc3)C(=N)N21 | 55.9% (active)
58 | O=C(C[C@H]1C/C=C/CC[C@H](Cc2ccc(F)cc2)C(=O)O[C@H](c2ccccc2)CNC1=O)NCCO | 23.6%
59 | CCC(=O)Nn1cnc2c(c1=O)C1(CCCCC1)Cc1ccccc1-2 | 19.9%
60 | O=S(=O)(c1ccc(Cl)cc1)N1CCCC(C(F)(F)F)C1 (stereo unspecified) | 22.5%
61 | COc1ccccc1NC(=O)C(=O)NNS(=O)(=O)c1ccc2ccccc2c1 | 23.4%
62 | O=C(O)CCn1cc(/C=C\C(=O)c2ccc(Cl)cc2)c(-c2cccc(Br)c2)n1 | 41.1% (active)
63 | CC1(c2ccc(Cl)cc2)NC(=S)N2C1NC(=S)N2c1ccccc1 (stereo unspecified) | 18.1%
64 | CCCC(=O)Nc1sc(-c2ccccc2)c(-c2ccccc2)c1C(=O)O | 43.5% (active)
65 | Cc1cc(N2CCCC2=O)cc(C)c1S(=O)(=O)NCCOc1ccc(C(C)(C)C)cc1 | 33.7% (active)
66 | CC1CCN(S(=O)(=O)c2ccc(NC(=O)[C@@H]3CCCC[C@@H]3C(=O)O)cc2)CC1 | 39.3% (active)

Row | SMILES | inhibition
67 | O=C(CNC(=O)OCc1ccccc1)Oc1cc2oc(=O)cc(-c3ccccc3)c2cc1Cl | 50.6% (active)
68 | CCN(CC(=O)Nc1ccc(NC(C)=O)cc1)Cc1c(O)ccc2cc(Br)ccc12 | 59.1% (active)
69 | CC1(COS(N)(=O)=O)CCCCC1 | 16.8%
70 | CC(NC(=O)CN1C(=O)NC(Cc2ccccc2)(Cc2ccccc2)C1=O)C12CC3CC(CC(C3)C1)C2 (stereo unspecified) | 71.1% (active)
71 | O=C(Nc1ccccc1Cl)Oc1ccc(-c2ccccc2)cc1 | 53.8% (active)
72 | N=c1c(S(=O)(=O)c2ccc(Cl)cc2)cc2c(=O)n3ccccc3nc2n1CCN1CCOCC1 | 22.3%
73 | S=c1[nH]nc(Cc2ccc(Br)cc2)n1/N=C/c1ccc(Cl)cc1 | 20%
74 | Cc1ccc(CN2[C@@H](CC3CCCCC3)COCCS2(=O)=O)cc1 | 23.1%
75 | CCc1ccc(-c2cc(C(=O)Nn3cnnc3)c3ccccc3n2)cc1 | 30.2% (active)
76 | CC(C)(C)c1ccc(C2=CC(c3ccccc3F)n3ncnc3N2)cc1 (stereo unspecified) | 15.1%
77 | O=C(NCc1n[nH]c(=S)n1-c1ccc(Br)cc1)c1ccc(S(=O)(=O)N2CCCCC2)cc1 | 23.9%
78 | COc1ccc(S(=O)(=O)Nc2ccc3c(c2)CC(=O)N([C@@H](C)CO)C[C@@H](C)[C@@H](CN(C)Cc2ccccc2)O3)cc1 | 26.1% (active)
79 | O=C1NC(c2cccs2)C(C(=O)c2ccccc2)C(O)(C(F)(F)F)N1 (stereo unspecified) | 11.5%
80 | O=C(O)c1sccc1SCc1ccc(Cl)cc1Cl | 22.4%
81 | Cc1ccc(NC(=O)CN(C)C(=O)c2ccc3[nH]c4c(c3c2)CC(C)CC4)cc1 (stereo unspecified) | 47.5% (active)
82 | Cc1ccc(SCc2cn3c(C)csc3n2)cc1 | 59.7% (active)
83 | O=C(NNC(=O)C1CCN(S(=O)(=O)c2ccc(Cl)cc2)CC1)c1ccccc1 | 24%
84 | O=C(CCN1C(=O)/C(=C/c2ccccc2F)SC1=S)N[C@@H](CO)Cc1ccccc1 | 60.2% (active)
85 | O=C(COC(=O)C12CC3CC(CC(Br)(C3)C1)C2)Nc1ccc2[nH]c(=O)[nH]c2c1 | 31.2% (active)
86 | O=C(O)CCCN1C(=O)C2C3CC(C2C1=O)C1C(c2ccccc2)c2sc(=O)[nH]c2SC31 (stereo unspecified) | 74% (active)
